DENV2 CPE rescue – inhibitors of DENV2 cytopathic effect, primary screen, cell-based, plate reader, single concentration | DENV2-infected cells, cytopathic effect rescue | CPE inhibition, % at 9.99 µM | 1.7% of 350,000 active; in the data active means CPE inhibition above about 20%, passing the limit was not always enough; tested in BHK-21 cells;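 further: 0% = median of neutral control wells and 100% = median of positive control wells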
MLL AF4-AF9 inh – inhibitors of AF4 peptide binding to AF9, primary screen, biochemical, AlphaScreen, biotin-AF4 peptide, FLAG-AF9, single point; Protein AF-9 (Homo sapiens), P42568; inhibition, % at 10 µM; 0.47% of 350,000 active; AID 651704, 2012;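 active means every replicate reaching a set inhibition limit, whatever the replicate mean, cut at about 25% in these data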;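 further: 0% = plate neutral control median and 100% = total signal loss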
RAD52 inh – RAD52 DNA annealing inhibitors, primary screen, biochemical, FRET, single point, set 2 | DNA repair protein RAD52 homolog (Homo sapiens), P43351 | recombinant RAD52 DNA annealing, FRET fluorescence | inhibition, % at 18.7 µM | 0.46% of 360,000 active;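 active means every replicate showing at least 50% inhibition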
Target sequence (P43351 whole entry, looked up): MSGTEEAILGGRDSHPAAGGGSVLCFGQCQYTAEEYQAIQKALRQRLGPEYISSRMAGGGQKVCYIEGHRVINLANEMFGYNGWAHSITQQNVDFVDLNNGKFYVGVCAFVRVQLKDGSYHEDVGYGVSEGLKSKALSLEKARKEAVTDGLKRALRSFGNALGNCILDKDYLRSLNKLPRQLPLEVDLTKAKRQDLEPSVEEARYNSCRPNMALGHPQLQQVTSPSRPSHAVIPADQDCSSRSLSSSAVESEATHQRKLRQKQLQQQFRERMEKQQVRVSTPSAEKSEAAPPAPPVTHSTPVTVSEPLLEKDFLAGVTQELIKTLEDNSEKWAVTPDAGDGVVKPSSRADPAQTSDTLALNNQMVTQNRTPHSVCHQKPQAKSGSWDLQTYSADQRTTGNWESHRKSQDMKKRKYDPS
ERAP1 HTS inh – human ERAP1 aminopeptidase inhibitors, primary screen, biochemical, single point, plate reader. Endoplasmic reticulum aminopeptidase 1 (Homo sapiens), Q9NZ08. recombinant ERAP1, Leu-AMC fluorescence, 60 min. inhibition, % at 10.7 µM. 0.15% of 340,000 active;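 active means mean replicate inhibition of at least 30%, or all replicates individually reaching that 30% level; inactive means mean below 30% and not every replicate reaching it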;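 further: 0% = neutral control wells and 100% = L-leucinethiol positive control wells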
FGF22 binding – binders of human FGF22 protein, primary screen, FGF22 synaptogenesis inhibitor project, biophysical, thermal shift, single point; recombinant FGF22 thermal shift, SYPRO orange fluorescence; percent of sucrose octasulfate shift, DMSO zero; 1.5% of 340,000 active; Fibroblast growth factor 22 (Homo sapiens), Q9HCT0; activity (Tm shift, normalised), % at 9.99 µM;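 active means mean Tm shift, scaled 0 neutral to 100 positive control, at about 1.3% or above, every replicate too, limit read from the data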
Starred values were filed as active, the others as inactive. Most compounds without a hit are left out; they make up all but 4% or so of the library.

Results for CCn1cnc2cc(NCc3ccc(N(C)C)cc3)ccc21 ?
DENV2 CPE rescue: 9; MLL AF4-AF9 inh: 19; RAD52 inh: 3; FGF22 binding: 0

How did C[C@H](CO)N1C[C@H](C)[C@H](CN(C)C)Oc2ncc(C#CC3CC3)cc2C1=O do in these assays?
DENV2 CPE rescue: 102*; MLL AF4-AF9 inh: -1; RAD52 inh: -9; ERAP1 HTS inh: -1; FGF22 binding: 0

Results for C[C@@H]1CN([C@H](C)CO)C(=O)Cc2cc(N(C)C)ccc2O[C@H]1CN(C)Cc1ccc(C(=O)O)cc1 ?
DENV2 CPE rescue: -6; MLL AF4-AF9 inh: -3; RAD52 inh: -12; ERAP1 HTS inh: 1; FGF22 binding: 0

What do the screens show for `O=C(O)C[C@H]1C[C@H]2c3cc(NC(=O)c4ccc5c(c4)OCO5)ccc3O[C@H]2[C@@H](CO)O1`?
DENV2 CPE rescue: -9; MLL AF4-AF9 inh: 1; RAD52 inh: 12; ERAP1 HTS inh: -3; FGF22 binding: 0

Results for CCC(=O)N1CCC2(CC1)CN(Cc1cc(F)ccc1F)[C@H](CO)c1[nH]c3cc(OC)ccc3c12 ?
DENV2 CPE rescue: -5; MLL AF4-AF9 inh: -7; RAD52 inh: -36; ERAP1 HTS inh: 2; FGF22 binding: 0

Results for Cc1ccc(S(=O)(=O)Nc2ccc3c(c2)C(=O)N([C@@H](C)CO)C[C@@H](C)[C@@H](CN(C)S(=O)(=O)c2c(C)noc2C)OCCCC[C@@H](C)O3)cc1 ?
DENV2 CPE rescue: 28*; MLL AF4-AF9 inh: -2; RAD52 inh: -45; ERAP1 HTS inh: -1; FGF22 binding: 0

What do the screens show for `CN1C(=O)c2cc(NC(=O)Cc3ccccc3)ccc2OC[C@@H]2O[C@@H](CC(=O)NCC3CC3)CC[C@H]21`?
DENV2 CPE rescue: inconclusive; MLL AF4-AF9 inh: -3; RAD52 inh: -8; ERAP1 HTS inh: 1; FGF22 binding: 0

Results for COc1ccc(S(=O)(=O)N(C)C[C@H]2Oc3c(NC(=O)Nc4ccc(C(F)(F)F)cc4)cccc3C(=O)N([C@H](C)CO)C[C@@H]2C)cc1 ?
DENV2 CPE rescue: 21*; MLL AF4-AF9 inh: 0; RAD52 inh: -5; ERAP1 HTS inh: -2; FGF22 binding: -1

Results for CCCNC(=O)C[C@H]1CC[C@H]2[C@H](COc3ccc(NC(=O)Nc4cccc(C)c4)cc3C(=O)N2C)O1 ?
DENV2 CPE rescue: 4; MLL AF4-AF9 inh: 2; RAD52 inh: 5; ERAP1 HTS inh: -2; FGF22 binding: 0

Results for Cc1noc(C)c1S(=O)(=O)N(C)C[C@@H]1Oc2c(NC(=O)c3nc4ccccc4s3)cccc2C(=O)N([C@@H](C)CO)C[C@@H]1C ?
DENV2 CPE rescue: 17; MLL AF4-AF9 inh: 4; RAD52 inh: 23; ERAP1 HTS inh: -1; FGF22 binding: 0

What do the screens show for `Cc1ccc(S(=O)(=O)N(C)C[C@H]2Oc3ccc(NC(=O)c4ccncc4)cc3C(=O)N([C@H](C)CO)C[C@H]2C)cc1`?
DENV2 CPE rescue: 42*; MLL AF4-AF9 inh: -2; RAD52 inh: -10; ERAP1 HTS inh: 0; FGF22 binding: 0

How did CN(C)Cc1c(O)ccc2ccccc12 do in these assays?
DENV2 CPE rescue: -4; MLL AF4-AF9 inh: 31*; RAD52 inh: -10; ERAP1 HTS inh: 2; FGF22 binding: 0

How did COc1ccc(CC(=O)OC(C)CN2CCCCC2)cc1 (centres undefined) do in these assays?
DENV2 CPE rescue: 0; MLL AF4-AF9 inh: -15; RAD52 inh: -9; ERAP1 HTS inh: -1; FGF22 binding: 43*

Results for COc1ccc2c3c(n(C)c2c1)[C@H](CO)N(C(=O)CC1CC1)CC31CN(Cc2ccccc2)C1 ?
DENV2 CPE rescue: 10; MLL AF4-AF9 inh: 19; RAD52 inh: 15; ERAP1 HTS inh: 0; FGF22 binding: 0

How did C[C@@H]1CN([C@@H](C)CO)C(=O)c2cc(NC(=O)CCC(F)(F)F)ccc2O[C@@H]1CN(C)S(=O)(=O)c1ccc(F)cc1 do in these assays?
DENV2 CPE rescue: inconclusive; MLL AF4-AF9 inh: -2; RAD52 inh: -18; ERAP1 HTS inh: 1; FGF22 binding: 0

What do the screens show for `C[C@H]1CN([C@@H](C)CO)C(=O)Cc2cc(NC(=O)CCCN(C)C)ccc2O[C@@H]1CN(C)Cc1ccc(Oc2ccccc2)cc1`?
DENV2 CPE rescue: 16; MLL AF4-AF9 inh: 12; RAD52 inh: 52*; ERAP1 HTS inh: -1

How did CCOc1cc(/C=N/n2cnnc2)ccc1OS(=O)(=O)c1ccc(C)cc1 do in these assays?
DENV2 CPE rescue: 1; MLL AF4-AF9 inh: 2; RAD52 inh: -20; ERAP1 HTS inh: 0; FGF22 binding: 44*

What do the screens show for `CN(C)C(=O)[C@H]1[C@H](CO)[C@H]2Cn3c(ccc(/C=C/c4ccccc4)c3=O)[C@H]2N1CC1CC1`?
DENV2 CPE rescue: 8; MLL AF4-AF9 inh: -4; RAD52 inh: -10; ERAP1 HTS inh: 2

Compound activity: PubChem, Broad Institute
